# Test results as given in PubChem BioAssay (Tox21).
# Values without a mark were called inactive. Records with an inconclusive call do not appear. A call without a number means that no potency is given here. Active and inactive are the calls of the source. Unless noted, calls come from the whole dose curve; as a rule, active = well fitted curve in the direction sought with a large enough effect in the repeat runs; inconclusive = weak or mixed curves; inactive = no such curve, though single readings can be large; an effect the other way counts as inactive or inconclusive.
# Assays:
# [1] = A CellTox Green Cytotoxicity Assay to monitor cytotoxicity in HEK293 cells - 16 hour (AID 1224888); note: nearly all actives have a fitted effect of over 35% in size
# Method in brief: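 Cells (HEK293, 600/well) and dye reagent are dispensed together. After 5 h at 37 C, 23 nL compound is pinned in. Plates stay at 37 C for 40 h with fluorescence read at 0h, 8h, 16h, 24h, 32h and 40h.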
# [2] = qHTS RealTime-Glo MT Cell Viability Assay in HepG2 cells - 0 hour (AID 1224889); note: nearly all actives have a fitted effect of over 50% in size
# Method in brief: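 HepG2 cells were seeded at 600 cells/well together with NanoLuc luciferase and a cell-permeant prosubstrate, preincubated 5 h at 37 C/5% CO2, then pin-dosed with compounds in DMSO. Nonlytic luminescence from viable cells was read at each time point.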
# [3] = qHTS assay to identify small molecule antagonists of the estrogen receptor alpha (ER-alpha) signaling pathway using the BG1 cell line in the presence of 0.1 nM 17-beta-estradiol - cell viability counter screen (AID 1259241); note: nearly all actives have a fitted effect of over 40% in size
# Method in brief: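 VM7Luc4E2 cells (endogenous full-length ER-alpha, 4xERE-luciferase), cultured 5 days in charcoal-stripped serum, exposed to compounds with 0.1 nM 17beta-estradiol (final) for 22 hr at 37C. Viability read in same wells as live-cell protease fluorescence after 30 min.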
# [4] = qHTS assay to identify small molecule antagonists of the androgen receptor (AR) signaling pathway using the MDA cell line in the presence of 0.5 nM R1881 - cell viability counter screen (AID 1259242); note: nearly all actives have a fitted effect of over 45% in size
# Method in brief: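 Steps: plate MDA-kb2 cells, rest 5 hr at 37C without CO2; pin in compounds in DMSO; add R1881 to 0.5 nM final; incubate 16 hr; add CellTiter-Fluor, 30 min; read fluorescence.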
# [5] = biological target: Estrogen receptor (Homo sapiens) (UniProt P03372); assay: qHTS assay to identify small molecule antagonists of the estrogen receptor alpha (ER-alpha) signaling pathway using the BG1 cell line in the presence of 0.1 nM 17-beta-estradiol (AID 1259244); note: nearly all actives have a fitted effect of over 50% in size
# Estrogen receptor (Homo sapiens), sequence (P03372 whole entry, looked up): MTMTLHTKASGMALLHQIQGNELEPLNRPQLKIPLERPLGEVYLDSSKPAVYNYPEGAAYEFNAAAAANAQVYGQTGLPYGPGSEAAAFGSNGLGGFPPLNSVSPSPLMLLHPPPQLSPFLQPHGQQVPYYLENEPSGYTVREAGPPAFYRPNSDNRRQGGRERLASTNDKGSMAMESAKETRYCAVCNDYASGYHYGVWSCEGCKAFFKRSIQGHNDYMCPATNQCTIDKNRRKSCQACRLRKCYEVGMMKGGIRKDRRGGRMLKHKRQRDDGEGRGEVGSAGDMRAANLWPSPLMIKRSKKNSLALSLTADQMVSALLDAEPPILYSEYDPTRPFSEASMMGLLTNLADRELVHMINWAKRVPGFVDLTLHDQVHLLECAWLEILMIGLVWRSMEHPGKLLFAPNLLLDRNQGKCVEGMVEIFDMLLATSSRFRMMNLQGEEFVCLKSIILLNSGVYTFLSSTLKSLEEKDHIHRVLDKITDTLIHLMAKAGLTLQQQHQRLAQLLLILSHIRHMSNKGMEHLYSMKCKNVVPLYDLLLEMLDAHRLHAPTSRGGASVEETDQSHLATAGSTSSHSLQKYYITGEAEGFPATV
# Method in brief: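 Antagonist mode: compounds in DMSO are pinned onto VM7Luc4E2 reporter cells, 0.1 nM final 17beta-estradiol is added, and after 22 h at 37C luciferase luminescence is measured with ONE-Glo.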
# [6] = qHTS assay to identify small molecule HDAC inhibitors (AID 1259364);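 note: wild-type HCT-116 cells with endogenous class I/II HDAC activity; top concentration of the series differs between compounds; nearly all actives have a fitted effect of over 45% in size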
# Method in brief: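 Cells (HCT-116, wild type) are seeded at 1,500 per well, incubated overnight, treated with compound in DMSO for 2 hr, then developed with HDAC-Glo I/II reagent for 30 min at room temperature.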
# [7] = qHTS assay to identify small molecule HDAC inhibitors - cell viability counter screen (AID 1259365); note: series mostly up to about 92 µM; nearly all actives have a fitted effect of over 50% in size
# Method in brief: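 Wild-type HCT-116 cells, 1,500/well, cultured overnight, then compound-treated 2 h at 37 C. Viability measured as ATP luminescence with CellTiter-Glo after 30 min at room temperature.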
# [8] = qHTS assay to identify small molecule agonists of the sonic hedgehog signaling (Shh) pathway - cell viability counter screen (AID 1259366); note: nearly all actives have a fitted effect of over 50% in size
# Method in brief: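 NIH/3T3-derived Gli1-Luc reporter cells, 2,000 per well, received compound after 4 h and were treated about 23 h at 37C. Viability measured in the same wells by CellTiter-Fluor fluorescence after 1 h.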
# [9] = qHTS assay to identify small molecule antagonists of the sonic hedgehog signaling (Shh) pathway - cell viability counter screen (AID 1259367); note: nearly all actives have a fitted effect of over 55% in size
# Method in brief: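 CellTiter-Fluor signal in conditioned medium-stimulated 3T3 Gli1-Luc cells, 23 hr compound exposure, 37C.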
# [10] = qHTS assay to identify small molecule agonists of the sonic hedgehog signaling (Shh) pathway (AID 1259368; calls by dose curve;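 note: NIH/3T3-derived 3T3Gli1-Luc cells carrying a stable Gli1-driven firefly luciferase reporter; series mostly up to about 92 µM; nearly all actives have a fitted effect of over 15% in size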)
# Method in brief: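 Cells of a mouse NIH/3T3 clone stably expressing luciferase under the Gli1 transcriptional response element are exposed to test chemicals for 24 hr at 37 C. Pathway activation is detected as a rise in luminescence.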
# [11] = qHTS assay to identify small molecule antagonists of the sonic hedgehog signaling (Shh) pathway (AID 1259369; calls by dose curve; note: nearly all actives have a fitted effect of over 45% in size)
# Method in brief: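 Cells are plated and held 4hr at 37 C, compounds (DMSO) are pinned in, conditioned medium is added to stimulate the pathway, and after 24hr luciferase reagent is added for 30min before luminescence is read.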
# [12] = biological target: Estrogen receptor beta (Homo sapiens) (UniProt Q92731); assay: qHTS assay to identify small molecule agonists of the estrogen receptor beta (ER-beta) signaling pathway (AID 1259377; active = well fitted activation curve with a large enough effect in the signal ratio in the repeat runs, not every such curve was filed as active; the % refers to the signal ratio)
# Estrogen receptor beta (Homo sapiens), sequence (Q92731 whole entry, looked up): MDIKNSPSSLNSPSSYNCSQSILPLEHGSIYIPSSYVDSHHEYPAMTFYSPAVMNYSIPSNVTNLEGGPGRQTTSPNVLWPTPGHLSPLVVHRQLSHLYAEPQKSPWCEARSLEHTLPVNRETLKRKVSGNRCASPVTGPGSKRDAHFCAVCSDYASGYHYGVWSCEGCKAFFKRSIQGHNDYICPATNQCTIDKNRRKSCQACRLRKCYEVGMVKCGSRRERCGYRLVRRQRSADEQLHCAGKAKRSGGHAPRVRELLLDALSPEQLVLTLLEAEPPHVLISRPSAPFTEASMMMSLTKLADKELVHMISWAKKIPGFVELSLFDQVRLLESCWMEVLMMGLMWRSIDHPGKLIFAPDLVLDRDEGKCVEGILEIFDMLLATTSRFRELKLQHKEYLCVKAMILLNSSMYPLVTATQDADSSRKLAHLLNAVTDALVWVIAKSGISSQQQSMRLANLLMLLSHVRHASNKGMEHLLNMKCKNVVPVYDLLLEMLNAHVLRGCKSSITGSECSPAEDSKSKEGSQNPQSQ
# Method in brief: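 ER-beta-UAS-bla HEK293T cells in medium with 2% charcoal-stripped FBS were exposed to compounds for 16 h at 37C. Beta-lactamase reporter activity was read as fluorescence after 2 h with LiveBLAzer B/G FRET substrate at room temperature.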
# [13] = biological target: Estrogen receptor beta (Homo sapiens) (UniProt Q92731); assay: qHTS assay to identify small molecule antagonists of the estrogen receptor beta (ER-beta) signaling pathway (AID 1259378; active = well fitted inhibition curve with a large enough effect in the signal ratio in the repeat runs, not every such curve was filed as active; the % refers to the signal ratio)
# Method in brief: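 Antagonist mode: compounds added to beta-lactamase reporter HEK293T ER-beta-UAS cells stimulated with E2 (1nM final), 16 hr at 37C. LiveBLAzer B/G FRET substrate, 2 hours room temperature, fluorescence read-out.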
# [14] = qHTS assay to identify small molecule agonists of the androgen receptor (AR) signaling pathway in the presence of an antagonist - cell viability counter screen (AID 1259379);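 note: MDA-kb2 human breast cancer cells carrying an MMTV luciferase reporter; series mostly up to about 92 µM; nearly all actives have a fitted effect of over 25% in size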
# Method in brief: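 Cytotoxicity is assessed by CellTiter-Fluor in MDA-kb2 cells carrying an MMTV-driven luciferase reporter. Cells receive 3.0uM nilutamide plus compounds at 15 concentrations and incubate 16 hr at 37C without CO2 before fluorescence reading.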
# [15] = qHTS RealTime-Glo MT Cell Viability Assay in HEK293 cells - 8 hour (AID 1224887)
# Method in brief: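 Real-time viability in HEK293: signal arises when living cells convert a prosubstrate for NanoLuc in the medium, so luminescence tracks viable cell number. Compound (23 nL, DMSO) added 5 h post-seeding; kinetic reads at 0–40 h, 37 C.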
# [16] = A CellTox Green Cytotoxicity Assay to monitor cytotoxicity in HepG2 cells - 8 hour (AID 1224890); note: nearly all actives have a fitted effect of over 45% in size; note: potency is the fitted concentration of half-maximal effect
# Method in brief: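 Cells and non-lytic dye reagent are dispensed together (600 HepG2 cells/well) and incubated 5 h before DMSO compound transfer. Kinetic fluorescence is then recorded in the same wells during 40 h at 37 C.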
# [17] = qHTS assay to identify small molecule agonists of the estrogen receptor beta (ER-beta) signaling pathway - cell viability counter screen (AID 1259380); note: nearly all actives have a fitted effect of over 30% in size
# Method in brief: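 Cytotoxicity is measured in parallel with the reporter screen: after 16 hr compound exposure at 37C and a 2 hr LiveBLAzer step, CellTiter-Glo is added to the same ER-beta-UAS-bla HEK293T wells and luminescence read after 30 min.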
# [18] = biological target: Androgen receptor (Homo sapiens) (UniProt P10275); assay: qHTS assay to identify small molecule antagonists of the androgen receptor (AR) signaling pathway using the MDA cell line in the presence of 0.5 nM R1881 (AID 1259243); note: nearly all actives have a fitted effect of over 50% in size
# Androgen receptor (Homo sapiens), sequence (P10275 whole entry, looked up): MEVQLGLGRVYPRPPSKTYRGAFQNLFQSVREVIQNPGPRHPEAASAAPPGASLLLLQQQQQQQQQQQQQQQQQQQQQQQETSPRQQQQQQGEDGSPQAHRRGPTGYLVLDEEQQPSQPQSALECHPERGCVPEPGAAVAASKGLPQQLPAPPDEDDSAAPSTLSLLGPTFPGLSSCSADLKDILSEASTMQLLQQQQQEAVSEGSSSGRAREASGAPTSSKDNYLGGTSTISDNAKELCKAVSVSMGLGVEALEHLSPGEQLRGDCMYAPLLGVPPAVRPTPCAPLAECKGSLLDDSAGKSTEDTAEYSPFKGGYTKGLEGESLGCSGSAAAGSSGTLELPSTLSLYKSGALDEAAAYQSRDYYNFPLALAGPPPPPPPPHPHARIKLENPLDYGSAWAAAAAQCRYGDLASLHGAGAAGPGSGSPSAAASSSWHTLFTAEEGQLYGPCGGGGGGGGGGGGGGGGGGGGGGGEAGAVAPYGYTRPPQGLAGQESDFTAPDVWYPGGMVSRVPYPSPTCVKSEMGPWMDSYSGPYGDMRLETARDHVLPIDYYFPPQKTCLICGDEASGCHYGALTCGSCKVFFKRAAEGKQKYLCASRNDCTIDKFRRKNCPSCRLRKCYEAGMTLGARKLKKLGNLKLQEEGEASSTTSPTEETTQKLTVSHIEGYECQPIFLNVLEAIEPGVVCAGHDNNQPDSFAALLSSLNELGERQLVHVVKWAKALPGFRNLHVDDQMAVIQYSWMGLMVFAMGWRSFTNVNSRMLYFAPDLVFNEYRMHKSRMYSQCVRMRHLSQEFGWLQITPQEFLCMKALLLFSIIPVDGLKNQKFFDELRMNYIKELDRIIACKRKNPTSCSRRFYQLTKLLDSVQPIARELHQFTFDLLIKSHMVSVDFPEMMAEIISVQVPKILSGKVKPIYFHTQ
# Method in brief: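 Stably transfected MDA-kb2 cells express luciferase from an MMTV promoter bearing both AR and GR response elements. Compounds plus 0.5 nM R1881 (final) were incubated 16 hr at 37C without CO2, then luminescence measured.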
# [19] = qHTS assay to identify small molecule phospholipidosis (PLD) inducers (AID 1259344; active = well fitted curve in the direction sought with a large enough effect; an effect the other way counts as inactive or inconclusive)
# Method in brief: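 Accumulated phospholipid, stained red by LipidTOX during 24 h compound treatment of HepG2 cells at 37 C, is quantified from images as pit number and intensity, normalised per cell using Hoechst-stained nuclei.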
smiles,measurement,setting,value
CC(=O)OC(C)c1ccccc1 (centres undefined),Potency,[1],inactive
same,Potency,[2],inactive
same,Potency,[3],inactive
same,Potency,[4],inactive
same,Potency,[5],inactive
same,Potency,[6],inactive
same,outcome,[7],inactive
same,Potency,[8],inactive
same,Potency,[9],inactive
same,outcome,[10],inactive
same,Potency,[11],inactive
same,Potency,[12],inactive
same,outcome,[13],inactive
same,Potency,[14],inactive
O=CO,"activity change, negative = cytotoxicity",[15],8.18% [at 6.97 µM]
same,"activity change, negative = cytotoxicity",[2],-14.6% [at 6.97 µM]
same,cytotoxicity increase,[16],-4.28% [at 6.97 µM]
same,"activity change, negative = cytotoxicity",[3],-0.2% [at 8.39 µM]
same,"viability change, negative = cytotoxic",[4],2.31% [at 8.39 µM]
same,"activity change, negative = inhibition",[6],-0.333% [at 8.39 µM]
same,"activity change, negative = cytotoxicity",[7],-1.28% [at 8.39 µM]
same,"viability change, negative = cytotoxic",[8],5.23% [at 8.39 µM]
same,"viability change, negative = cytotoxic",[9],1.7% [at 8.39 µM]
same,activity change,[10],-0.175% [at 8.39 µM]
same,"activity change, negative = inhibition",[11],8.06% [at 8.39 µM]
same,"activity change, negative = cytotoxicity",[14],0.727% [at 8.39 µM]
same,"activity change, negative = cytotoxicity",[17],0.536% [at 8.39 µM]
CCCOCCOCCOCCO,Potency,[15],inactive
same,Potency,[1],inactive
same,Potency,[2],inactive
same,Potency,[3],inactive
same,Potency,[4],inactive
same,outcome,[18],inactive
same,Potency,[5],inactive
same,Potency,[6],inactive
same,outcome,[7],inactive
same,Potency,[8],inactive
same,Potency,[9],inactive
same,Potency,[11],inactive
same,Potency,[12],inactive
same,outcome,[13],inactive
same,Potency,[14],inactive
same,outcome,[17],inactive
CCCCC(CC)CNC(=O)CC(C)OC(=O)CCC(=O)O (centres undefined),Potency,[1],inactive
same,Potency,[2],inactive
same,Potency,[16],26.8 µM (active)
same,Potency,[3],inactive
same,Potency,[4],inactive
same,outcome,[18],inactive
same,Potency,[5],inactive
same,Potency,[6],inactive
same,outcome,[7],inactive
same,Potency,[8],inactive
same,Potency,[9],inactive
same,outcome,[10],inactive
same,Potency,[11],inactive
same,Potency,[12],inactive
same,Potency,[14],inactive
same,outcome,[17],inactive
CCOC(=O)CCc1ccccc1,Potency,[1],inactive
same,Potency,[2],inactive
same,Potency,[16],inactive
same,Potency,[3],inactive
same,Potency,[4],inactive
same,Potency,[6],inactive
same,outcome,[7],inactive
same,Potency,[8],inactive
same,Potency,[9],inactive
same,outcome,[10],inactive
same,Potency,[11],inactive
same,Potency,[12],inactive
same,outcome,[13],inactive
same,Potency,[14],inactive
same,outcome,[17],inactive
NCCc1ccn[nH]1,Potency,[1],inactive
same,Potency,[2],inactive
same,Potency,[16],inactive
same,Potency,[3],inactive
same,Potency,[4],inactive
same,outcome,[18],inactive
same,outcome,[19],inactive
same,Potency,[6],inactive
same,outcome,[7],inactive
same,Potency,[8],inactive
same,Potency,[9],inactive
same,outcome,[10],inactive
same,Potency,[11],inactive
same,Potency,[12],inactive
same,outcome,[13],inactive
same,Potency,[14],inactive
same,outcome,[17],inactive
O=C(O)Cc1cccc(-c2cc(CCCCCCc3ccc(O[C@H]4O[C@H](CO)[C@@H](O)[C@H](O)[C@@H]4O)c(-c4cccc(CC(=O)O)c4)c3)ccc2O[C@H]2O[C@H](CO)[C@@H](O)[C@H](O)[C@@H]2O)c1,"activity change, negative = cytotoxicity",[15],11.8% [at 0.29 µM]
same,activity change,[1],"-7.34% [at 0.29 µM, active compounds read high]"
same,cytotoxicity increase,[16],23.5% [at 0.29 µM]
same,"activity change, negative = cytotoxicity",[3],-0.713% [at 0.349 µM]
same,"viability change, negative = cytotoxic",[4],-0.767% [at 0.349 µM]
same,outcome,[19],inactive
same,"activity change, negative = inhibition",[6],0.203% [at 0.349 µM]
same,"activity change, negative = cytotoxicity",[7],-0.936% [at 0.349 µM]
same,"viability change, negative = cytotoxic",[8],1.74% [at 0.349 µM]
same,"viability change, negative = cytotoxic",[9],3.56% [at 0.349 µM]
same,activity change,[10],-0.0491% [at 0.349 µM]
same,"activity change, negative = cytotoxicity",[14],1.29% [at 0.35 µM]
same,"activity change, negative = cytotoxicity",[17],7.37% [at 0.349 µM]
Cn1c(=O)c2c(ncn2CC2OCCO2)n(C)c1=O,Potency,[1],inactive
same,Potency,[2],inactive
same,Potency,[16],inactive
same,Potency,[3],inactive
same,Potency,[4],inactive
same,outcome,[18],inactive
same,outcome,[19],inactive
same,Potency,[6],inactive
same,outcome,[7],inactive
same,Potency,[8],inactive
same,Potency,[9],inactive
same,Potency,[12],inactive
same,outcome,[13],inactive
same,Potency,[14],inactive
same,outcome,[17],inactive
